Assay [1] can be described thus: Cell Viability - MRC5 (AID 434; calls by dose curve;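 further: potency means the concentration at half of the fitted maximal effect; cells exposed to compound for 40 hours at 37 °C; potency reflects cytotoxicity seen as loss of intracellular ATP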). Particulars: MRC5 lung fibroblast viability, qHTS. The essentials: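 Decrease in intracellular ATP, quantified by luciferase light output, reflects compound toxicity toward MRC5 cells exposed for 40 hr in complete culture medium. Concentration-response curves, scaled between DMSO and 100 uM tamoxifen, gave AC50 values.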
(In general: In qHTS, concentration-response curves come from the screen itself.)

A short description of assay [2]: Cell Viability - SK-N-SH (AID 435; calls by dose curve;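 further: potency means the concentration at half of the fitted maximal effect; compound exposure lasted 40 h at 37 °C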). Particulars: SK-N-SH neuroblastoma cell viability qHTS. The essentials:
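Human neuroblastoma line, 40 h exposure at 37 °C, ATP quantified via luciferase luminescence; DMSO and 100 uM tamoxifen define 0 and 100% inhibition for AC50 fitting.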

The nature of assay [3]: Cell Viability - NIH 3T3 (AID 541). Further: nearly all actives have a fitted effect of over 25% in size. Further: potency means the concentration at half of the fitted maximal effect.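 On activity change, negative = cytotoxicity: plate controls were DMSO alone for no effect and tamoxifen positive control for full effect.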 The note with it: NIH 3T3 cell viability, qHTS; activity change, negative = cytotoxicity: at 92.2 µM (top of the series). The essentials: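 In this cytotoxicity screen, acute toxicity is scored as an ATP drop measured by CellTiter-Glo in NIH 3T3 fibroblasts following a 40 hr, 37 °C incubation with compound.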
The nature of assay [4]: Cell Viability - Mesenchymal (AID 546).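 Further: cells exposed to compound for 40 hours before reading.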 Further: potency means the concentration at half of the fitted maximal effect. The note with it: mesenchymal cells viability, qHTS; activity change, negative = cytotoxicity: at 91.7 µM (top of the series). The essentials: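 In this qHTS cytotoxicity format, glomerulus-derived human mesenchymal kidney cells received compound for 40 hr, then luciferase-based ATP quantitation. Concentration-response data were fitted with the Hill equation.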

A short description of assay [5]: Cellular Toxicity (caspase-3) HepG2 (AID 654).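 Further: cells exposed to compound for 16 hours before reading.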 The note with it: HepG2 caspase-3 activation, luminescence, 0% = DMSO only, 100% = tamoxifen; series mostly up to 92.2 µM. The gist of the method: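 Concentration-response AC50 values reflect caspase-3/7 induction in HepG2 cells after 16 hours of compound exposure, quantified by luminescence from liberated aminoluciferin and referenced to 100 uM tamoxifen as full stimulation.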

Assay [6] is described as follows: Cellular Toxicity (caspase-3) HUV-EC-C (AID 656). The note with it: HUV-EC-C cells, caspase-3 activation (apoptosis), vehicle = 0, 100 µM tamoxifen = 100%; series mostly up to 92.2 µM. The essentials: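 Concentration-dependent caspase 3/7 induction was assessed in HUV-EC-C cells exposed for 16 hours. Data scaled between DMSO and tamoxifen (100 uM) controls.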
The nature of assay [7]: Cellular Toxicity (caspase-3) BJ (AID 658). Particulars: BJ fibroblasts, luminescence, normalized: DMSO 0%, staurosporine 100%; series mostly up to 91.7 µM. The gist of the method: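 Plated BJ cells (1000/well) rested 5 hr, received compound for 16 hr at 37 °C, then Caspase-Glo 3/7 reagent for 1 hr at room temperature before luminescence reading.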
The nature of assay [8]: Cellular Toxicity (caspase-3) MRC-5 (AID 659). Particulars: MRC-5 cells, luminescence, normalized: DMSO 0%, 10 µM staurosporine 100%; series mostly up to 91.7 µM. The gist of the method: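 Apoptosis readout in MRC-5 cells: luciferase light generated after caspase 3/7 cleaves a peptide-aminoluciferin substrate, measured post 16 hr compound incubation at 37 °C.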
The nature of assay [9]: Cellular Toxicity (caspase-3) Mesangial (AID 660).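 Further: combined caspase 3 and 7 activity read by Caspase-Glo luminescence; cells exposed to compound for 16 h before the caspase read.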 The note with it: mesangial cells, normalized: DMSO 0%, 100 µM tamoxifen 100%; series mostly up to 91.7 µM. The gist of the method:
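AC50 values come from Hill-equation fits of caspase 3/7 activation, measured as Caspase-Glo luminescence in human glomerular mesangial cells exposed to compound for 16 h at 37 °C; 100% set by 100 uM tamoxifen.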

Assay [10] in a line: Cellular Toxicity (caspase-3) Hek293 (AID 664).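 Further: cells exposed to compound for 16 h at 37 °C before readout.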 Particulars: HEK293 caspase-3 activation, DMSO = 0%, 100 µM tamoxifen = 100%; series mostly up to 92.2 µM. The gist of the method: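 Apoptosis readout: Caspase-Glo 3/7 signal in human HEK293 cells following 16-hour compound incubation. Responses scaled between DMSO baseline and 100 uM tamoxifen.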
Assay [11] can be described thus: Cellular Toxicity (caspase-3) Renal Proximal Tubule (AID 667).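 Further: cells exposed to compound for 16 hours at 37 °C before detection.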 Particulars: renal proximal tubule cells, primary cells freshly taken from rat, solvent-only wells 0%, staurosporine 100%; series mostly up to 91.7 µM. The essentials: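 Caspase-Glo 3/7 read-out, rat primary kidney proximal tubule cells. Compound exposure 16 h, 37 °C; detection after 1 h at RT. Activity scaled to DMSO and 10 uM staurosporine.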

A short description of assay [12]: MultiTox-Fluor Cytotoxicity Assay - LYMP1-003 - Live Cells (AID 962).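 Further: 0% = DMSO only and full loss = 92 µM tetraoctylammonium bromide; cytotoxic hits lower the live-cell protease signal.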 The note with it: LYMP1-003 lymphoblastoid cells, MultiTox-Fluor live-cell protease fluorescence; series mostly up to 92.2 µM. The gist of the method:
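Human lymphoblastoid line LYMP1-003 in complete culture medium, treated 16 hr with titrated compounds. Viable cells quantified via cell-permeant GF-AFC substrate fluorescence; AC50 derived by Hill fitting.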

The nature of assay [13]: Cell Viability - LYMP1-003 - Assay at 40 hr (AID 964). Further: nearly all actives have a fitted effect of over 60% in size. Further: potency means the concentration at half of the fitted maximal effect. The note with it: LYMP1-003 lymphoblastoid viability; series mostly up to 92.2 µM. The gist of the method: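 Acute toxicity is scored as a concentration-dependent loss of intracellular ATP in LYMP1-003 cells (2500/well, complete medium) after 40 hr at 37 C, measured by CellTiter-Glo luminescence; AC50 values derive from standard Hill modelling.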

Assay [14] is described as follows: Cell Viability - LYMP2-011 (AID 969).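 Further: cells exposed to compound for 24 hours; 0% = DMSO only and full inhibition = 92 µM tetraoctylammonium bromide; nearly all actives have a fitted effect of over 60% in size.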 The note with it: LYMP2-011 lymphoblastoid cells viability; series mostly up to 92.2 µM. The essentials: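 Cells seeded at 2500 per well rest 5 hr before compound addition, then incubate 24 hr at 37 C. CellTiter-Glo reagent is added for 30 min at room temperature before luminescence detection.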
Assay [15] in a line: Cell Viability - LYMP2-017 (AID 972).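 Further: cells exposed to compound for 24 hours at 37 °C; on the % scale 0 is the no-effect control and ±100 the full control effect; nearly all actives have a fitted effect of over 55% in size.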 The note with it: LYMP2-017 lymphoblastoid cell viability; series mostly up to 92.2 µM. The gist of the method:
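In this qHTS format, lymphoblastoid cells in complete medium receive test compound for a day at 37 C before ATP content is quantified by luciferase luminescence. Reported AC50 figures come from standard Hill-equation curve fitting.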

A short description of assay [16]: Cell Viability - LYMP2-007 (AID 979).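 Further: cells exposed to compound for 24 h before reading; 0% = DMSO only and the negative end = 92 µM tetraoctylammonium bromide; nearly all actives have a fitted effect of over 60% in size.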 Particulars: LYMP2-007 lymphoblastoid cell viability; series mostly up to 92.2 µM. The essentials:
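Measured via luciferase-based ATP quantitation: lymphoblastoid cells, 24 hr compound exposure at 37 C, AC50 from Hill fits.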

The nature of assay [17]: Cell Viability - LYMP2-010 (AID 981).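 Further: cells exposed to compound for 24 hours at 37 °C; on the % scale 0 is the no-effect control and ±100 the full control effect; nearly all actives have a fitted effect of over 55% in size.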 Particulars: LYMP2-010 lymphoblastoid cell viability, qHTS; series mostly up to 92.2 µM. The gist of the method:
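This 24 hr viability screen uses LYMP2-010 lymphoblastoid cells, quantifies ATP via luciferase luminescence, and derives AC50 from Hill fits of qHTS concentration-response data.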

Assay [18] is described as follows: Cell Viability - LYMP2-012 (AID 982).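 Further: cellular ATP by luciferase luminescence where a drop means cytotoxicity; cells exposed to compound for one day before reading; 0% = DMSO only and full loss = 92 µM tetraoctylammonium bromide; nearly all actives have a fitted effect of over 55% in size.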 The note with it: LYMP2-012 lymphoblastoid cell viability qHTS; series mostly up to 92.2 µM.
Assay [19] in a line: Cell Viability - LYMP2-018 (AID 985).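 Further: plate controls were DMSO only for no effect and tetraoctylammonium bromide at 92 µM for full effect; nearly all actives have a fitted effect of over 50% in size.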 The note with it: LYMP2-018 lymphoblastoid cells, viability (qHTS); series mostly up to 92.2 µM. The gist of the method:
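In this qHTS viability assay, cells are treated for 24 hr and cellular ATP is quantified by luciferase-based luminescence, with tetraoctylammonium bromide as positive control.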

Assay [20] can be described thus: qHTS Assay for Identification of Small Molecule Inducers of Hypoxia Response (AID 2120; active means well fitted curve in the direction sought with a large enough effect in the signal ratio, with a control signal flat, not every such curve was filed as active; the % refers to the signal ratio; further: 0% is about no effect). Particulars: hypoxia response reporter cells, beta-lactamase ratio readout; series mostly up to 104 µM. The gist of the method: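 HRE-bla ME-180, 2500 cells/well, 0.5% dialyzed FBS medium; cpd titration, 17 h 37 degrees C; CCF4 2.5 h RT; Ex 405, Em 460/530 ratio -> %Activity, AC50.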

Values joined by “and” are separate entries in the source; they are usually repeats but may differ in a detail not shown here. Identical values can stand only once. A number with no mark means an inactive call. Inconclusive results are not listed. Active and inactive are the calls of the source. Unless noted, the call rests on the fitted dose curve; in most records, active means well fitted curve in the direction sought with a large enough effect; inconclusive means small, poorly fitted or top-dose-only effect, or another doubt; inactive means no such curve, though single readings can be large; an effect the other way counts as inactive or inconclusive.

In the case of `C/C=C\c1ccc(OC)cc1`, the Potency in assay [1] and in assay [2] was over 92 µM throughout. Also, the Potency entry in [3], in assay [12], in assay [13], in assay [14], in assay [15] and in assay [16] was “inactive” throughout. Moreover, the Potency entry in assay [17], in [18] and in assay [19] was “inactive” each time. Further, the activity change, negative = cytotoxicity in assay [4] is -1.47%. Also, the call in assay [5], in [6], in [7], in assay [8], in [9] and in [10] was inactive. The call in assay [11] and in [20] was inactive.

For the compound `CCCCCCCCCCCCCCC1CO1` (stereo not given), the Potency in assay [1] and in assay [2] was over 92 µM each time. Further, the Potency entry in assay [3], in assay [12], in assay [13], in [14], in assay [15] and in assay [16] was “inactive” in each case. In addition, the Potency entry in assay [17], in [18] and in assay [19] was “inactive” in each case. In addition, in assay [4], the activity change, negative = cytotoxicity was 2.08%. The compound was called inactive in assay [5], in assay [6], in assay [7], in [8], in assay [9] and in assay [10]. Further, the result in assay [11] and in assay [20] was inactive.

Regarding `Cc1ccc(N)c([N+](=O)[O-])c1`, the Potency in assay [1] and in assay [2] was over 92 µM in each case. Also, the Potency result in assay [3], in assay [12], in [13], in [14], in assay [15] and in assay [16] was “inactive” throughout. Also, the Potency result in assay [17], in [18] and in [19] was “inactive” throughout. Also, the activity change, negative = cytotoxicity in assay [4] is 5.43%. In addition, the result in [5], in assay [6], in assay [7], in [8], in [9] and in assay [10] was inactive. Further, the outcome in assay [11] and in assay [20] was inactive.

For `CN(C)CCCCCCN(C)C`, the Potency in [1] and in assay [2] was over 92 µM throughout. Moreover, the Potency result in assay [3], in assay [12], in assay [13], in assay [14], in assay [15] and in [16] was “inactive” each time. In addition, the Potency entry in [17], in assay [18] and in [19] was “inactive” in each case. Besides, the activity change, negative = cytotoxicity in assay [4] was 10.5%. The result in assay [5], in [6], in assay [7], in [8], in assay [9] and in assay [10] was inactive. Moreover, the call in [11] and in assay [20] was inactive.

Turning to `c1ccccc1`, the Potency in assay [1] and in [2] was over 92 µM throughout. The Potency result in assay [3], in assay [12], in assay [13], in assay [14], in [15] and in assay [16] was “inactive” in each case. Also, the Potency result in [17], in assay [18] and in [19] was “inactive” each time. The activity change, negative = cytotoxicity in assay [4] is 7.51% and 0.0243%. In addition, the result in [5], in assay [6], in assay [7], in assay [8], in assay [9] and in assay [10] was inactive. For the same compound, the compound was called inactive in [11] and in assay [20].

With `S=C1NC=NC2N=CNC12` (stereo not given), the Potency was over 92 µM in [1]; 0.237 µM (active) in [2]; 3.98 µM (active) in [3]; 0.501 µM (active) in assay [4]; 1.58 µM (active) in [13]. Besides, the compound was called inactive in assay [5], in [6], in assay [7], in [8], in [9] and in [10]. The call in [11] and in assay [20] was inactive. The Potency result in [12], in assay [14], in assay [15], in assay [16], in assay [17] and in assay [18] was “inactive” each time. Besides, the Potency result in assay [19] is “inactive”.

For the origin of these results see PubChem BioAssay (NCATS).
